Source: PubChem BioAssay (NCI)
The panel holds about 83,000 compounds, 20% with a hit somewhere; the sample as a whole holds those more often.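 The endpoint reported here, percent growth, reads 100 for growth as untreated, 0 for no net growth and -100 for all cells dead.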 Values without a mark were called inactive. Calls of active or inactive are those of the source. The calls were made as follows: active = growth percent below 10; inactive = the rest.

Assays:
Experiment in all cases: NCI-60 one-dose screen, 48 h (100 = growth as untreated, 0 = no growth, -100 = all killed)
HCT-15 colon = conditions: 10 µM unless noted
SNB-75 CNS = conditions: 10 µM
SNB-19 CNS = conditions: 10 µM unless noted
U251 CNS = conditions: 10 µM unless noted
PC-3 prostate = conditions: 10 µM unless noted
UACC-62 melanoma = conditions: 10 µM unless noted
LOX IMVI melanoma = conditions: 10 µM unless noted
SK-MEL-28 melanoma = conditions: 10 µM unless noted
SK-MEL-2 melanoma = conditions: 10 µM unless noted
EKVX NSCLC = conditions: 10 µM unless noted
SN12C renal = conditions: 10 µM unless noted
UO-31 renal = conditions: 10 µM unless noted
TK-10 renal = conditions: 10 µM unless noted
CAKI-1 renal = conditions: 10 µM unless noted
A498 renal = conditions: 10 µM unless noted
CCRF-CEM leukemia = conditions: 10 µM unless noted
MOLT-4 leukemia = conditions: 10 µM unless noted
SK-MEL-5 melanoma = conditions: 10 µM unless noted
ACHN renal = conditions: 10 µM unless noted

Compound	growth (HCT-15 colon)	growth (SNB-75 CNS)	growth (SNB-19 CNS) [%]	growth (U251 CNS)	growth (PC-3 prostate)	growth (UACC-62 melanoma)	growth (LOX IMVI melanoma)	growth (SK-MEL-28 melanoma)	growth (SK-MEL-2 melanoma)	growth (EKVX NSCLC) [%]	growth (SN12C renal)	growth (UO-31 renal)	growth (TK-10 renal)	growth (CAKI-1 renal) [%]	growth (A498 renal)	growth (CCRF-CEM leukemia)	growth (MOLT-4 leukemia)	growth (SK-MEL-5 melanoma)	growth (ACHN renal)
COc1ccc(CNCCCN2C(=O)c3ccc4c5c(ccc(c35)C2=O)C(=O)N(CCCNCCCCNCCCN)C4=O)c(OC)c1OC	19.7%	-26.8% (active)	28	-6.34% (active)	15.3%	1.36% (active)	6.59% (active)	29%	-36.5% (active)	48.7	-54.6% (active)	51.4%	25.7%	56.1	80%	16.5%	14.4%	–	–
O=C1CCCCC1(c1ccccc1)c1ccccc1	91.3%	88.8%	100	108%	–	99.7%	94%	95.6%	100%	91.2	104%	–	–	82.4	–	101%	105%	99.1%	101%
CCN(CC)CCOc1ccc(Cl)c(C)c1	104%	93.4%	101	107%	101%	104%	101%	107%	–	111	108%	86.5%	116%	102	103%	98.4%	99.8%	–	104%
CC(=O)Nc1nc(N)nc(NC(C)=O)c1N=O	104%	109%	111	116%	99.6%	109%	94.3%	115%	–	–	106%	93.3%	114%	–	118%	112%	113%	114%	104%
C=C[C@@H]1C[C@@H]2Cc3cc(Cl)ccc3N1O2	97.7%	93.3%	113	89.7%	94.9%	96.5%	–	103%	107%	90.2	94.9%	101%	101%	88.7	85.6%	-61.3% (active)	26.4%	102%	104%
COc1ccc(-c2cn(-c3cccc(C(=O)/C=C/c4cc(OC)c(OC)c(OC)c4)c3)c(=O)[nH]2)cc1OC	82.1%	58.2%	108	71.6%	81.5%	73.1%	69.4%	98.9%	75.3%	98	78.1%	–	96.1%	96	90.3%	34.3%	70.4%	–	81.8%
COc1ccc2c(c1)C(c1cc(OC)c3c(c1)OCO3)C1=C(COC1=O)N2 (configuration not stated)	26.2%	43.6%	35.2	20.3%	21.9%	46.7%	–	60%	33.2%	41.1	28%	62%	60.8%	51.1	30%	7.1% (active)	16.5%	–	–
CO[C@H]1NC(=O)N(S(=O)(=O)c2ccc(Cl)cc2)[C@@H]1OC	102%	93.6%	103	101%	97.3%	100%	–	106%	113%	101	102%	88%	103%	92.5	112%	–	102%	108%	105%
Nc1ncnc2c1c(-c1ccc(Oc3ccccc3)cc1)nn2C[C@@H]1SSC[C@@H]1O	64.6%	5.33% (active)	60.7	37.5%	55.4%	-81.1% (active)	-20.5% (active)	2.67% (active)	-57.5% (active)	25.2	37.1%	13.7%	–	–	43.8%	-15% (active)	-38.1% (active)	–	23.6%
COc1ccc(C(=O)n2nc(/C=C/c3ccc(O)c(OC)c3)cc2/C=C/c2ccc(O)c(OC)c2)cc1	5.59% (active)	-16% (active)	12.8	0.801% (active)	-9.28% (active)	-0.825% (active)	–	-8.32% (active)	-34.1% (active)	–	12.8%	-1.75% (active)	24.7%	20.4	-14.8% (active)	-11.6% (active)	-18.4% (active)	-13.3% (active)	7.64% (active)
CN1C=CN(Cc2ccc(-c3ccccn3)nc2)[CH-]1.CN1C=CN(Cc2ccc(-c3ccccn3)nc2)[CH-]1.[Au+3]	68.5%	72.6%	62.6	38.6%	20.3%	30.7%	32.4%	–	46.5%	–	41.3%	83.5%	67.4%	67.6	42.9%	6.2% (active)	11.3%	37.8%	81.7%
C=C(C)[C@@H]1C[C@H](O)Cc2cc(F)ccc2N1	100%	87.5%	104	92.7%	91.6%	95.6%	87.1%	–	76.8%	87.3	93.8%	75.5%	92.3%	91.4	111%	-62.7% (active)	-28.3% (active)	99.3%	94.4%
COc1cc2c(cc1O)CCN1C[C@@H](CC(C)C)[C@@H](O)C[C@@H]21	106%	107%	102	92.1%	86.3%	93.1%	–	–	98.1%	95.3	94.3%	88.4%	97%	91.4	107%	107%	95.4%	107%	103%
CN(C)c1ncnc2c1ccn2C1OC(CO)C(O)C1O (configuration not stated)	14.3%	27%	73.8	97%	13%	93.4%	3.02% (active)	–	54.9%	60.5	17.8%	24.8%	40.9%	34.7	68%	10.7%	9% (active)	89.5%	32.3%
O=[N+]([O-])c1ccc(OCCCOc2ccccc2)cc1	99.4%	97.2%	105	90.7%	94.3%	93.7%	97.6%	103%	102%	96.8	104%	87.2%	97.5%	93.9	102%	105%	94.6%	–	106%
CCCCCCCCCCCCCCCCNC(=O)OC(C)C	55.9%	64%	95.5	14.1%	-16.9% (active)	81.7%	-2.25% (active)	95.9%	58.7%	22.8	64.3%	–	-3.04% (active)	28.5	75.1%	7.75% (active)	7.03% (active)	–	–
C=C(C)[C@@H]1C[C@@H]2Cc3cc(F)ccc3N1O2	92.9%	95.9%	105	89.5%	95%	95%	–	107%	98.1%	85.9	98.6%	77.4%	97%	98	95.2%	-47.4% (active)	–	95.3%	95.4%
COc1ccc2[nH]c(=O)c3c4ccccc4cn3c2c1	9.19% (active)	56.5%	27.9	9.8% (active)	7.65% (active)	28.2%	–	54.7%	50.5%	39.1	21.5%	9.09% (active)	16.9%	–	50.3%	-31.2% (active)	6.08% (active)	35.1%	23.2%
O=C([O][Sn]([O]C(=O)c1ccccn1)([c]1ccccc1)[c]1ccccc1)c1ccccn1	81.7%	49.3%	105	86.3%	93.1%	83%	50.6%	98.1%	–	92.2	91.3%	82.4%	30.1%	76.5	101%	18.1%	88.3%	84.3%	100%
